Each structure is given as a SMILES string. In all, about 1,400 compounds went through this assay and about 860 (61%) were called active. The set was probably picked from earlier hits. The list is a sample of the results. A number with no mark means an inactive call.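 The calls were made as follows: active = inhibition reaching a set limit, 80% of the first screen's cutoff, at 20 µM in any replicate; inactive = the rest.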

The target of the experiment is DNA dC->dU-editing enzyme APOBEC-3A (Homo sapiens) (UniProt P31941). Kind of experiment: APOBEC3A deaminase inhibitors, retest, confirmation, selectivity assay for APOBEC3G inhibitor project, biochemical, single concentration, fluorescence readout (AID 493151).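 Also: plate controls were DMSO wells with A3A for no effect and wells lacking A3A enzyme for full effect.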 Conditions: recombinant A3A, ssDNA deaminase UDG fluorescence assay; at 20 µM; active compounds read high.
Chain of DNA dC->dU-editing enzyme APOBEC-3A (Homo sapiens) (P31941 whole entry, looked up): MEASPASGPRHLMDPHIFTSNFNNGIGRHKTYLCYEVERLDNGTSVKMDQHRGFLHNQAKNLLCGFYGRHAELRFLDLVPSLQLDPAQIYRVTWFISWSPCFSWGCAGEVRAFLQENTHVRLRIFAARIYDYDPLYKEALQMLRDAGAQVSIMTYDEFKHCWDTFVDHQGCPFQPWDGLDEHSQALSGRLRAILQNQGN
One may read the inhibition as the change of the read-out against control, counted positive when it falls. In the case of `CC[n+]1c(C)n(-c2ccccc2)c2ccc(NC(C)=O)cc21`, the inhibition is 73.8% (active). `NS(=O)(=O)c1cc(C(=O)OCC(=O)NNC(=O)c2ccccc2)ccc1Cl`: the inhibition is 8.76%. The value for `Cc1snc(SCc2c(F)cccc2Cl)c1C#N` was 30.3%; that for `O=C(COC(=O)c1cnc(Cl)c(Cl)c1)NCc1ccco1` was 19.3% (active). On to `CCN1C(=NCCc2cccnc2)N[C@@H](c2ccccc2)[C@H](C(=O)OC)[C@H]1C`, for which the inhibition was 61.1% (active). `COC(=O)C1=C(C)N(Cc2ccccc2)C(=NCCCOC(C)C)N[C@H]1c1ccccc1`: the inhibition is 77.1% (active). For the compound `CSc1nnc(-c2ccncc2)n1CCCN1CCCC1=O`, the inhibition is 72.4% (active). The value for `CC1(C)CC(N2CCN(C(c3ccccc3)c3ccccc3)CC2)=CC(=[N+]2CCCCC2)C1` was 58.7% (active).

`COC(=O)C[n+]1cccc2ccccc21`: the inhibition was 67.4% (active). As to `O=C(c1ccc(CS(=O)(=O)c2ccccc2)o1)N1CCN(c2ccccc2)CC1`, the inhibition was 31.7% (active).

As for `C[n+]1ccc(C(=O)NCc2ccccc2)cc1`, the inhibition was 63% (active). To `N#Cc1ccccc1CN1C(=O)S/C(=C/c2cccn2-c2cccc(C(=O)O)c2)C1=O` belongs 53.8% (active); to `C[N+]1(CC(O)COc2ccccc2)CCN(C(=O)c2ccc([N+](=O)[O-])cc2)CC1` (centres undefined), 74.8% (active).

As to `N#Cc1ccsc1NC(=O)CN1CCN(S(=O)(=O)c2cc(Cl)ccc2Cl)CC1`, the inhibition is 22.2%.

Take `CCCCCCCC[n+]1cccc(C(=O)N2c3c(nc(N)[nH]c3=O)NC(C)C2C)c1` (centres undefined): the inhibition was 69.9% (active). As to `Cc1cc(/C=N/NC(=O)CC2(C)OCCO2)c(C)n1-c1ccc(Cl)c(Cl)c1`, the inhibition was 0.39%.

On to `COc1ccc(NC(=O)CN(C)C(=O)/C=C/c2cn(Cc3ccccc3)nc2-c2cccnc2)cc1`, for which the inhibition is 30.7%. To `CNc1ccc([N+](=O)[O-])cc1C(=O)O` belongs 0.63%; to `O=C(N/N=C\c1cccnc1)c1cc(-c2ccccc2)nc2c(Cl)cccc12`, -3%; to `COc1ccc(CNc2nnnn2C)cc1`, -3.03%.

`CCOC(=O)c1ccc(NC(=O)CSc2ncccn2)cc1`: the inhibition is 59% (active). On to `CCNC(=O)COC(=O)CCNC(=O)c1cccc(C)c1`, for which the inhibition was 25.7% (active).

For `CC(=O)Nc1ccc(Nc2cc(C)nc(Nc3ccc(NC(C)=O)cc3)n2)cc1`, the inhibition was 48.6% (active). For `CS(=O)(=O)c1ccc2c(c1)SC1=NC(=O)/C(=C/c3ccco3)C(=N)N12`, the inhibition is 33.9% (active). On to `COc1ccc(Br)cc1CN(C)C(=O)C1CC(=O)N(C2CCCC2)C1` (centres undefined), for which the inhibition is 27.6% (active). `CCN(CC)CCCNC(=O)CCn1nc(-c2ccc(Cl)cc2)ccc1=O`: the inhibition was -4.91%.

As to `CC(C)c1ccc(/C=C2\NC(=O)NC2=O)cc1`, the inhibition was 67.7% (active). To `COc1ccc(Cc2nnc(NC(=O)c3ccc(OC)cc3OC)s2)cc1` belongs -9.68%; to `Cc1ccc(C(=O)N/N=C\c2cc(Br)c(Br)o2)cn1`, 15.2% (active); to `O=C(CSc1nc2ccccc2c(=O)[nH]1)Nc1nc(-c2ccc(Br)cc2)cs1`, 42.3% (active).

As to `Cc1ccc(CCCOC(=O)C[N+]2(C)CCCCC2)cc1`, the inhibition is 81.4% (active).

Consider `COc1cc(/C=N\Nc2ccc([N+](=O)[O-])cn2)ccc1OCC(=O)O`, for which the inhibition is 37.7% (active). Consider `CC1=NN(C(=O)CCc2ccccc2O)C(O)(C(F)(F)F)C1` (centres undefined), for which the inhibition is 21.4%. For `CCn1c(SCC(=O)Nc2cccc(F)c2)nnc1-c1cc2cc(Br)ccc2o1`, the inhibition is 68.4% (active). As for `CC1(C)Oc2ccc3ccc(=O)oc3c2/C(=C/NCCO)C1=O`, the inhibition was 71.5% (active).

In the case of `CCCCNC(=O)CSc1nc2ccc(NC(=O)CSc3nnc(N)s3)cc2s1`, the inhibition is 49.7% (active). To `COCCCn1c(Cc2csc(Nc3cccc(Cl)c3)n2)nnc1SCC(=O)OC1CCCCC1` belongs 72.2% (active); to `COc1ccc2[nH]c(=O)c(-c3noc(-c4ccc(F)cc4)n3)cc2c1`, 5.11%; to `C[N+](C)(CCCCCC[N+](C)(C)CCCN1C(=O)c2cccc3cccc(c23)C1=O)CCCN1C(=O)c2cccc3cccc(c23)C1=O`, 35.2% (active).

Consider `Cc1csc(SCC(=O)Nc2sccc2C#N)n1`, for which the inhibition is 0.02%. To `CC[n+]1cc(C)ccc1/C=C/c1ccc(N(C)C)cc1` belongs 58.4% (active); to `O=C1c2oc3ccccc3c(=O)c2C(c2cccc(O)c2)N1c1ccccn1` (centres undefined), -9.88%.

As to `C=CC1=C(C(=O)O)N2C(=O)[C@@H](NC(=O)/C(=N/OCC(=O)O)c3csc(N)n3)[C@H]2SC1`, the inhibition is 76.3% (active). To `CC(=O)Nc1ccc(NC(=O)C2CCCN(S(=O)(=O)c3ccc(Cl)cc3)C2)cc1` (centres undefined) belongs -5.52%; to `CCCN1C2=C(C(=O)CCC2)C(c2ccc(O)c(Br)c2)C2=C1CCCC2=O`, -5.86%; to `S=C(Nc1cccnc1)Nc1ccccn1`, -2%. Regarding `C[N+](C)(C)CCNC(=O)c1cc[n+](Cc2ccccc2)c(/C=N/O)c1`, the inhibition was 52.7% (active). On to `CCN1C(=NCC(C)C)N[C@@H](CCc2ccccc2)[C@H](C(=O)NCC(C)C)[C@H]1C`, for which the inhibition is 37.8% (active). As for `O=C(CNC1CCCCC1)NCC1(c2ccccc2)CCCC1`, the inhibition was 29.8%. The value for `CCN1C(=NCc2ccc(OC)cc2)N[C@@H](CCc2ccccc2)[C@H](C(=O)NCc2ccc(OC)cc2)[C@H]1C` was 32.8% (active); that for `CC(Oc1ccc(F)cc1)C(=O)Nc1cc(S(=O)(=O)N2CCOCC2)ccc1N1CCN(C)CC1` (centres undefined) was 55.2% (active); that for `COc1ccc(CCNC(=O)COC(=O)/C=C/c2cccs2)cc1OC` was -7.13%. With `C[N+]1(CCNC(=O)/C=N/O)CCCCC1`, the inhibition was 73.9% (active). Consider `COc1cccc(NC(C)=[N+](C)CCNS(=O)(=O)c2ccc(Cl)cc2)c1`, for which the inhibition is 29.4%. For `CCN(CC)CCOC(=O)c1ccc(NC(=O)CNC(=O)c2ccccc2)cc1`, the inhibition is 2.53%. Turning to `COc1ccccc1CCNC(=O)C1CCN(C(=O)/C=C/c2ccccc2)CC1`, the inhibition was 36.9% (active).

For the compound `CSc1nnc(SCc2nc3sc(C(=O)O)c(C)c3c(=O)[nH]2)s1`, the inhibition was 68.9% (active). `N#Cc1ncc(C(F)(F)F)cc1Oc1cccnc1`: the inhibition was -4.78%. To `Cc1cc2c(cc1C)[n+](C)cn2CC(O)COCC1CC=CCC1` (centres undefined) belongs 73.1% (active); to `CCCc1nc(-c2cc3cc(C)ccc3[nH]c2=O)no1`, 67.6% (active). To `O=C(CSc1nccc(=O)[nH]1)Nc1ccc(N2CCOCC2)c(Cl)c1` belongs 18.1%.

As for `O=C(Nc1cccc(-c2nc3ccccc3[nH]2)c1)c1ccc(C(=O)Nc2cccc(-c3nc4ccccc4[nH]3)c2)cc1`, the inhibition is 6.82%. The value for `Cc1nnc(N/N=C/c2ccccn2)[nH]c1=O` was -1.88%; that for `Cc1ccc(C2=C/C(=C\c3cccnc3)C(=O)O2)cc1` was 19.7%; that for `COc1ccc(C)cc1NC(=O)CCCN1C(=O)NC(C)(C)C1=O` was 48.1% (active). To `COc1ccccc1-c1noc(CSc2nc(C)cc(=O)[nH]2)n1` belongs 36.8% (active); to `CC(/C=C/c1ccccc1)=N\NC(=O)C1CC1(C)c1ccccc1` (centres undefined), -0.43%. On to `CC(C)CCOc1ccc(C(=O)C[N+]2(C)CCOCC2)cc1`, for which the inhibition is 95.7% (active).

Regarding `CCS(=O)(=O)c1ccc(-c2cccc(NC(=O)c3ccc(Br)o3)c2)nn1`, the inhibition was -5.47%.

These data come from PubChem BioAssay AID493151 (Sanford-Burnham Center for Chemical Genomics, 2011).
